# Shown are actives, neighbours in structure and some others; about 18% of the full set was active somewhere.
# HepG2 tox = HepG2 cytotoxicity, counter-screen for TGF-b inhibitors. 410,000 compounds, 0.76% hits. HepG2 CAGA-GFP viability, ATP luminescence, 18 h. Potency, µM (top dose mostly 46.1 µM), for inactives: at the top dose activity change, negative = cytotoxicity, actives largely listed as cytotoxic; note: potency is the fitted concentration of half-maximal effect
#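 HepG2 CAGA-GFP cells (1000/well, DMEM with 1% FBS) received compound, then TGF-beta at 500 pg/mL final, and were incubated 18 hours at 37 degrees C. Viability was read by CellTiter-Glo luminescence. Media-only wells were set as complete cell-killing and DMSO as no toxicity.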
# IL1B secr inh = inhibitors of inflammasome signaling (IL-1 beta secretion). THP-1 LPS/ATP IL-1B secretion, AlphaLISA, 16 h; hits give low values. activity change, % at 57.5 µM. 360,000 compounds, 4.7% hits. AID 743279; in the data active = activity change below about -50%; inconclusive = mostly about -30% to -49%; note: % is set by controls: 0 for no effect and ±100 for the full control effect
#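 THP-1 cells pretreated 1 hr with compounds (up to 57.5 uM final), then stimulated with LPS (250 ng/mL final) plus ATP (1.25 mM final); secreted IL-1B measured by AlphaLISA after 16 hr, decreased signal indicating inhibition.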
# TDP1 cell noCPT = qHTS for Inhibitors of human tyrosyl-DNA phosphodiesterase 1 (TDP1): qHTS in cells in absence of CPT; DT40 Tdp1-/- hTDP1 cells, no CPT, ATP luminescence, 48 h; Potency, µM (series often up to 46.2 µM), inactives show at the top dose activity change, negative = growth inhibition, hits mostly inhibitors; 420,000 compounds, 15% hits; AID 686978, 2013; note: potency is the fitted concentration of half-maximal effect; % is set by controls: 0 for no effect and ±100 for the full control effect; nearly all actives have a fitted effect of over 55% in size
#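 DT40 Tdp1-/-;hTDP1 cells, no CPT (DMSO vehicle only), 400 cells/well; compounds pin-transferred; ≥48 hr, 37 °C; CellTiter-Glo 30 min RT dark, luminescence read.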
# TDP1 block = blocks human tyrosyl-DNA phosphodiesterase 1. Q9NUW8. recombinant TDP1, AlphaScreen DNA substrate cleavage. Potency, µM (highest dose often 130 µM), inactives show at the highest dose activity change, negative = inhibition, actives largely listed as inhibitors. 350,000 compounds, 0.28% hits. AID 485290; note: potency is the fitted concentration of half-maximal effect; % is set by controls: 0 for no effect and ±100 for the full control effect; nearly all actives have a fitted effect of over 40% in size
# Target sequence (Q9NUW8 whole entry, looked up): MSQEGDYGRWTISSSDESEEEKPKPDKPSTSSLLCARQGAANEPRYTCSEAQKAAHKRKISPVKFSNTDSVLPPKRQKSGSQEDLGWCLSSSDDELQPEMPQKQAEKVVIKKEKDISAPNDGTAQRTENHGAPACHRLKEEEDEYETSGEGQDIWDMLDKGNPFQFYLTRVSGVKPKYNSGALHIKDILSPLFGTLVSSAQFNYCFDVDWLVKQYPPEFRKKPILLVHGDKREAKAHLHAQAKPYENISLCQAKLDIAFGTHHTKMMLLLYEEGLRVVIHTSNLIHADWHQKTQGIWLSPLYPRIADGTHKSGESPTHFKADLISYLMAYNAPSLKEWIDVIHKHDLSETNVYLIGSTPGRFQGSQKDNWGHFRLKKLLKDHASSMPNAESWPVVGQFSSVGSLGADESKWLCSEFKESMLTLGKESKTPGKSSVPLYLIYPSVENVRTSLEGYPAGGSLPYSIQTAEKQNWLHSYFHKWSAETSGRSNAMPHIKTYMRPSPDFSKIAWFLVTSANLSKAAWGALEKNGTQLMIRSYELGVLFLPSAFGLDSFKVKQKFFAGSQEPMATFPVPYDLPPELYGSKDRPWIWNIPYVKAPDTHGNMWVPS
#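 Recombinant human Tdp1 (E. coli-expressed, 1 nM final) preincubated with compounds 15 min at room temperature, then 5'-biotin/3'-phosphotyrosine-FITC DNA substrate (15 nM final) added for 5 min. AlphaScreen beads (10 ug/ml final) added 10 min; cleavage lowers signal.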
# TGFb inhibitor = TGF-b pathway inhibition. HepG2 CAGA-GFP TGF-b/SMAD3 reporter, GFP fluorescence, 18 h; TGF-beta stimulated, 500 pg/mL final. Potency, µM (highest dose often 46.1 µM), inactives show at the top dose activity, negative = inhibition, actives largely listed as inhibitors. 410,000 compounds, 1.2% hits; note: potency is the fitted concentration of half-maximal effect; % is set by controls: 0 for no effect and ±100 for the full control effect; nearly all actives have a fitted effect of over 65% in size
#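 HEPG2 CAGA-GFP, 1000 cells/well; 2 h settle, 37 C; cpd via pin tool; TGF-b 500 pg/mL final; 18 h, 37 C; GFP imaging ex488/em500-530; %Activity normalised to -TGF-b and +DMSO controls; CRC fit, curve class.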
# DT40 TDP1 CPT = DT40-hTDP1 cell growth loss with CPT; chicken DT40 Tdp1-/-;hTDP1 cells + 20 nM CPT, ATP luminescence, 48 h; Potency, µM (doses to about 46.2 µM), inactives show top-dose activity change, negative = growth inhibition, actives largely listed as inhibitors; 420,000 compounds, 12% hits; AID 686979; note: potency is the fitted concentration of half-maximal effect; % is set by controls: 0 for no effect and ±100 for the full control effect; nearly all actives have a fitted effect of over 55% in size
#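 Chicken DT40 Tdp1-/- cells complemented with human TDP1, 400 cells/well, exposed to compounds plus 20 nM camptothecin for at least 48 h at 37 C; viability read as ATP content by CellTiter-Glo luminescence.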
# An asterisk follows results filed as active; i = inactive; ? = inconclusive; · = no result shown. Unless noted, calls come from the whole dose curve; as a rule, active = well fitted curve in the direction sought with a large enough effect; inconclusive = small, poorly fitted or top-dose-only effect, or another doubt; inactive = no such curve, though single readings can be large; an effect the other way counts as inactive or inconclusive.
SMILES,HepG2 tox,IL1B secr inh,TDP1 cell noCPT,TDP1 block,TGFb inhibitor,DT40 TDP1 CPT
Cc1nc2ccc(C(=O)Nc3cccc(OCC(=O)N(C)C)c3)cn2c1N(C)CC1CCCCC1,-110%,-51*,13µM*,·,?,21µM*
O=C(NCCN1CCOCC1)Nc1ccc(F)cc1,1%,18,15%,-13%,-3%,0%
Cc1cccc(C)c1C(O)c1ncc(-c2ccc(Cl)cc2)[nH]1 (configuration not stated),-22%,?,?,·,-15%,-27%
Cc1ccc(CNC(=O)C(=O)NCC(c2cccnc2)N2CCN(c3ccccc3F)CC2)cc1 (configuration not stated),-27%,·,5.8µM*,1%,?,13µM*
COc1ccc(Cn2ccc3nc(C)c(C(=O)Nc4ccc(OC)c(OC)c4)cc3c2=O)cc1,2%,·,2%,-1%,3%,-3%
COCCNC(=S)N=Nc1c(O)[nH]c2c(C)cc(C)cc12,-22%,13,-2%,0%,25%,20%
COc1ccc(C(=O)N2CCC3(CC2)CCN(c2ncccn2)CC3)cc1,·,·,-26%,·,·,3%
Cc1ccc(OCCNc2cc(N3CCN(CCO)CC3)ccc2[N+](=O)[O-])cc1C,-56%,?,29µM*,2%,-1%,?
N#CCn1cc(/C=N/NC(=O)c2cc3c(ccc4ccccc43)o2)c2ccccc21,-1%,-4,12µM*,·,3%,21µM*
Cc1ccc2nc(-c3ccc(SCC(=O)Nc4nnc(C)s4)nc3)[nH]c2c1,13µM*,-95*,15µM*,-1%,11µM*,?
CC(C)CCNC(=O)COc1ccc2c(c1)C(=O)CC(C)(C)O2,0%,17,?,4%,-4%,-25%
O=C(Nc1ccc(Cc2ccncc2)cc1)C1CCC(N2C(=O)C3C4C=CC(C5CC45)C3C2=O)CC1 (configuration not stated),-25%,0,15µM*,-1%,?,18µM*
NNC(=O)C(Cc1c[nH]c2ccccc12)NC(=O)c1ccccc1 (configuration not stated),16%,-13,?,3%,5%,17%
COc1cccc(CNC(=O)COc2cccc3c2OC(C)(C)C3)c1,-10%,?,8%,-4%,2%,-23%
Cc1nonc1C(=O)N/N=C/c1ccncc1,-10%,15,10%,0%,-2%,5%
COc1ccc(NC(=O)c2cnc3ccccn3c2=O)c(OC)c1,2%,-17,-9%,·,-9%,2%
Cc1nc(/N=C(\N)Nc2ccccc2)nc2ccccc12,·,·,·,0%,·,·
COc1ccc(NC(=O)Nc2cc(-c3cn4cccnc4n3)ccc2C)cc1,4%,·,·,-1%,3%,·
O=C(CN1C(=O)c2cccc3cccc(c23)C1=O)N1CCN(Cc2ccc3c(c2)OCO3)CC1,-34%,-6,18µM*,0%,-17%,21µM*
Cc1ccc(C)c(S(=O)(=O)NCC(c2ccc3c(c2)OCO3)N2CCOCC2)c1 (configuration not stated),6%,-3,6%,·,-2%,9%
COc1ccc(/C=N/NC(=O)c2c(C)n(C)c3ccc(OC)cc23)c(OC)c1,17%,7,?,3%,-1%,-26%
CCn1cc(CN(C)C(=O)CSc2nc(-c3ccco3)cc(C(F)(F)F)n2)c(C)n1,3%,8,23µM*,·,-3%,?
CCOc1cc(/C=N/O)ccc1OCc1ccc(F)cc1,-41%,0,?,1%,-17%,?
COc1ccc(CNC(=O)C2(CC3CC(c4ccccc4)=NO3)CCN(C(=O)C3(C)CC3)CC2)cc1 (configuration not stated),-8%,-17,-22%,·,7%,?
Cn1nc(C2CC2)cc1NC(=O)C1(C)CCN1C(=O)c1ccccc1CCc1ccccc1 (configuration not stated),-25%,-9,16µM*,·,2%,29µM*
SMILES,HepG2 tox,IL1B secr inh,TDP1 cell noCPT,TDP1 block,TGFb inhibitor,DT40 TDP1 CPT
C=CC[C@H](CC(=O)OC(C)(C)C)C(=O)OC[C@H]1CCCN1C(=O)[C@H](CC=C)CC(=O)NCCO,-14%,-1,-15%,1%,?,-2%
COC(=O)C1C(=O)C2=C(CC1C)NC(C)=C(C(=O)OC(C)C)C2c1ccc(C)o1 (configuration not stated),-8%,6,-1%,9%,18%,-10%
CCN(CC)CCNc1ccc(C)c2sc3ccc(O)cc3c(=O)c12,14µM*,-101*,0.15µM*,·,?,0.16µM*
CC(C)CC(=O)Nc1nnc(S(=O)(=O)N(CC(C)C)c2ccccc2)s1,0%,·,?,1%,-6%,?
CCN1C(=O)[C@H]2[C@@H](c3ccc(OC)cc3)N[C@]3(CCCN(Cc4ccc(C(F)(F)F)cc4)C3=O)[C@H]2C1=O,-19%,1,18µM*,·,4%,?
N#C/C(=C\c1cccs1)C(=O)Nc1nccs1,-5%,2,2.9µM*,3%,-8%,?
COc1ccc(S(=O)(=O)N2CCOC23CCN(S(=O)(=O)c2cc(C)ccc2C)CC3)cc1,-4%,-1,?,·,21%,21µM*
COc1cc2ccccc2cc1C(=O)NC(=S)Nc1nnn(C)n1,5%,7,16µM*,3%,?,23µM*
CCCNC(=O)N1c2ccccc2Sc2ccccc21,7%,-1,?,5%,3%,-10%
COCCCn1c(=N)c(C(=O)NC2CCCC2)cc2c(=O)n3cccc(C)c3nc21,-24%,·,23µM*,·,-1%,?
COc1cc(C(=O)COC(=O)c2ccncc2)cc(OC)c1OC,4%,-2,-6%,4%,8%,-2%
Cc1cc(OCC(=O)NC2CC(C)(C)NC(C)(C)C2)c(C)cc1Br,-18%,i,13µM*,-2%,19%,?
COc1ccc(/C=C/c2c([N+](=O)[O-])c(=O)n(C)c(=O)n2C)c(OC)c1OC,-2%,-58*,?,0%,7%,-8%

# Screens deposited in PubChem BioAssay by National Center for Advancing Translational Sciences (NCATS).
